# What was measured:
# Assay in all cases: MAPPIT interaction score (arbitrary units); higher = stronger binary interaction signal, active = hit call of the paper;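 active = MAPPIT score above the 99th percentile of random reference set scores in the same batch; inactive = at or below it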
# Jupiter = details: MAPPIT configuration: N-N; pair source set: DPIM
# JIL-1 = details: MAPPIT configuration: N-N; pair source set: Lit-BM-16
# TrxT = details: MAPPIT configuration: N-N; pair source set: screen_2
# Ilp6 = details: pair source set: RRS
# Jheh2 = details: MAPPIT configuration: N-N; pair source set: Lit-BS-16
# Pfdn2 = details: MAPPIT configuration: N-N; pair source set: Lit-BM-16
# Ing3 = details: MAPPIT configuration: N-N; pair source set: Curagen_low_conf
# Hsp60B = details: MAPPIT configuration: N-N; pair source set: Lit-BS-16
# JMJD4 = details: MAPPIT configuration: N-N; pair source set: Curagen_low_conf
# Pdha = details: MAPPIT configuration: N-N; pair source set: Lit-BS-16
# Pih1D1 = details: MAPPIT configuration: N-N; pair source set: Finley_Y2H
# Sms = details: MAPPIT configuration: N-N
# 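Note: HEK293T cells with Epo stimulation, STAT-responsive firefly luciferase reporter, fold induction versus unstimulated cells divided by the larger fold induction of two negative controls lacking either bait or prey.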
binder,measurement,setting,value
Clp (protein) MDILLANVSGLQFKAERDLIEQVGAIPLPFYGMDKSIAAVCNFITRNGQECDKGSACPFRHIRGDRTIVCKHWLRGLCKKGDQCEFLHEYDMTKMPECYFYSRFNACHNKECPFLHIDPQSKVKDCPWYKRGFCRHGPHCRHQHLRRVLCMDYLAGFCPEGPSCKHMHPHFELPPLAELGKDQLHKKLPTCHYCGELGHKANSCKQYVGSLEHRNNINAMDHSGGHSGGYSGHSGHIEGADDMQSNHHSQPHGPGFVKVPTPLEEITCYKCGNKGHYANKCPKGHLAFLSNQHSHK,MAPPIT interaction score,Jupiter,-0.085 (inactive)
msl-2 (protein) MAQTAYLKVTRIAMRSASNLSKRRVEELNSGLGELRQLLSCVVCCQLLVDPYSPKGKRCQHNVCRLCLRGKKHLFPSCTQCEGCSDFKTYEENRMMAAQLLCYKTLCVHLLHSALFGELAGMRPQVARELVPRIKLPPKTTQEFIREGSNISDTFDIFLPQPDLPFLKDMPTSLPAETPPTSAVTTPELPYDHHLNISDIEAEAAATAEQGHFSPLPLLPTGSRMGMLSHAGQIVIATESSESGFMDQAWTDQVDLSGTVSVSKYTNSGNNFAVSYVMPTSATTKFDPQELQIGQVVQMADSTQLAVLAAVEETVETSTQLTVLSTTVEETVETSTQLEVLTSAEEPNEISDQLANLQVEESDEALVEETVEEAEGTSIPSEVVAEHMEEDQHLDVHTSQSPTQTEMEEAVEEHVATKTQLGHVQTELQDAESLQKDFEDAKAAAEEAKEKEKDLHAISAELQKEDSDEPTLKRKRTRTLKASQAAKIEPVPSEVKTKVQSGKGALRRIRGKDKEEKVKPPKPKCRCGISGSSNTLTTCRNSRCPCYKSYNSCAGCHCVCCKNPHKEDYVESDEDDDLEDFEMPKDVPEPMTQSEEPVVAEPRQEENSMAPPDSSAPISLVPLNNLQQSQHPLVLVQNEKGEYQGFNIFQGSKPLDPVTVGFTIRVQLQHTDGFGSLPQYAYIMPTIDPPNPPAPSLSPPPPPAPDREVIEPPAKKFRTSRTRRGRANFSALDTVDELVSGGSRSNSAAGDRSSATDNAHSLFEEIMSGSDDL,MAPPIT interaction score,JIL-1,0.418 (inactive)
same,MAPPIT interaction score,TrxT,0.135 (inactive)
Coprox (protein) MNALRHTISLVSLGTFQLVRRTRGPHARGFLLGTGLGLASFSAVTYAHSAEAVDPKVNGVQMNTSRFMAEPITDSKALLGDKENMRHRMEILIMEIQAEFCRALEAEENCGQKFKVDRWERPEGGGGITCVLQDGDVFEKAGVNISVVTGSLPPAAVQQMRARGKNLKEGASLPFFASGVSAVIHPRNPHVPTIHFNYRYFEVETAKGEKQWWFGGGTDLTPYYLCEKDASHFHQTLKSACDEHDPTYYPRFKKWCDDYFRIKHRNESRGIGGIFFDDIDSPNQEAAFNFVSSCARAVIPSYVPLVRKHKNREYGNNERQWQLLRRGRYVEFNLIYDRGTKFGLYTPGARYESILMSLPLHARWEYMHEPKSQSEEGKLMKVLKNPKDWV,MAPPIT interaction score,Ilp6; MAPPIT configuration: N-C,0.0185 (inactive)
same,MAPPIT interaction score,Ilp6; MAPPIT configuration: N-N,-0.101 (inactive)
Srp68 (protein) MVVQEDNPNTGDVQEKTETAPVAEPSKIFTVEILHMIKDAQQQHGLRHGDFQRYRGYCSRRIRRLRKALKYPQGDKRHFKRRDVTIGQLTGKKADERFIHIPLICAERAWAYAMQLKQESNTEPRKRFHLVNKLRRACFYALQLQELCNTEAFDARTKLECEAYVAWMHGTLHFELQLWKTAGEHLKRAQVVYENLGKALPEDEQELYRAKVNEFTPNLRYCAYNISGGASGGKIDEILELRAQGVLENLDVLVSQTKTESSEGLQTIDWRGRKVTVRPEKVRLFLLSAQELDKSLAKTTKQDAKIELIERILMDCKDAIQAVRDEIKQDPKLRSLTTGQTVSGVQYLLAYLSYIRHSRTLQRNLCLVEQAKLNFYDPNLQSQQNVGDGKRVRPQDLARLYEIILQNVTEMQQINGLEDDATYQSEVENLAITFKAFRCYYIALTLIDIKKWKEAVALYERASNYATEALKGKSSPEFQLQEELKKVVSAIDGCKFSAHAYSVLEDDNSEESGTTTKSQKTTKPLYERLSLYKEDQSLHTKAPNVFKLTPDMEPIPCKPIFFDLAMTYVELPSLEGKLESPGKKGASITGFVKGFLGWGGGGNK,MAPPIT interaction score,Jheh2,-0.0601 (inactive)
Pfdn5 (protein) MAATPSAPAKSEMIDLTKLSPEQLIQIKQEFEQEITNVQDSLSTLHGCQAKYAGSKEALGTFQPNWENRQILVPLTSSMYVPGRVKDLNRFVIDIGTGYYIEKDLEGSKDYFKRRVEYVQEQIEKIEKIHLQKTRFYNSVMSVLEMKQAAAAKLQSQQQSQPAVTQSS,MAPPIT interaction score,Jupiter,-0.0979 (inactive)
same,MAPPIT interaction score,Pfdn2,5.87 (active)
HBS1 (protein) MSRHRIVRTMDYNDEYDGYDDIYGHSVEDEHCISPTDAQQWLYDRARGQQSISAFISKNKDIQEEEADEDEDEDAAFAKARRDSESFQMPQLDEIEQAKLSSCVDEVRSVVGDAVSERRIVETSMKFDYDMQKILDEILNEETNKSAKPAVNKMKAPAAPVLPKTVSKTVPTPPPKISLKEPRRGFEIPSPKVPSSPVVSGRNTPVDISAGDDISRSSATVFKVSKEQAVRNARQLYEKERADQKSHIHMIVIGHVDAGKSTLMGHLLYDTGNVSQRVMHKHEQESKKLGKQSFMYAWVLDETGEERARGITMDVGQSRIETKTKIVTLLDAPGHKDFIPNMISGATQADVALLVVDATRGEFESGFELGGQTREHAILVRSLGVNQLGVVINKLDTVGWSQDRFTEIVTKLKSFLKLAGFKDSDVSFTPCSGLTGENLTKKAQEPALTNWYSGRHLLDVIENFKIPERAIDRPLRMSVSDIYKGTGSGFCISGRVETGVLCLNDKVLVGASREQAQVKSLTMNEFPQTCVFAGDQVSVTLPALDINNVTVGCIISDPQTPIPVTTRFQARIIVFNVKVPITMGFPVLLHHQSLIEPAVVCKLTASIHKSTGEVVKKKPRCLGNNSCALVELETSRPICIERYADFKELGRVMLRVAGVTIAAGMVTKIR,MAPPIT interaction score,Ing3,0.0794 (inactive)
Sf3b3 (protein) MYLYNLTLQKATGVTHAVHGNFSGGKQQEVLLSRGKSLELLRPDSNTGKVHTLLSTEIFGCVRALMAFRLTGGTKDYIVVGSDSGRIVILEYNPSKNALEKVHQETFGKSGCRRIVPGQYFAIDPKGRAVMIGAVEKQKLAYIMNRDTQARLTISSPLEAHKSNTLTYHMVGVDVGFDNPMFACLEIDYEEADMDPSGDAAQRTQQTLTFYELDLGLNHVVRKYSEPLEEHANFLVSVPGGNDGPSGVLICSENYLTYKNLGDQHDIRCPIPRRRNDLDDPERGMIFICSATHRTKSMYFFLLQTEQGDIFKITLETDDDVVSEIKLKYFDTVPPATAMCVLKTGFLFVASEFGNHYLYQIAHLGDDDDEPEFSSAMPLEEGETFFFAPRALKNLVLVDELPSFAPIITSQVADLANEDTPQLYVLCGRGPRSTLRVLRHGLEVSEMAVSELPGNPNAVWTVKKRADDEFDAYIIVSFVNATLVLSIGETVEEVTDSGFLGTTPTLCCAALGDDALVQVYPDGIRHIRSDKRVNEWKAPGKKSITKCAVNQRQVVITLSGRELVYFEMDPTGELNEYTERSEMPAEIMCMALGTVPEGEQRSWFLAVGLADNTVRILSLDPNNCLTPCSMQALPSPAESLCLVEMGHTESTTQGGLDDDAPAQRSGNNKGTIYLNIGLSNGVLLRTVLDPVSGDLADTRTRYLGSRPVKLFRIKMQGSEAVLAMSSRTWLSYYHQNRFHLTPLSYETLEYASGFSSEQCSEGIVAISTNTLRILALEKLGAVFNQVAFPLQYTPRTFVIHPDTGRMLIAETDHNAYTEDTKSARKEQMAEEMRSAAGDEERELAREMANAFINEVLPEDVFSSPKAGLGLWASQIRCLDAMHGQTMFSVPLTQNEAIMSMAMLKFSIAADGRYYLAVGIAKDLQLNPRISQGGCIDIYKIDPTCSSLEFMHRTDIDEIPGALCGFQGRLLAGCGRMLRIYDFGKKKMLRKCENKHIPYQIVNIQAMGHRVYVSDVQESVFFIRYRRAENQLIIFADDTHPRWVTATTLLDYDTIAIADKFGNLSIQRLPHSVTDDVDEDPTGTKSLWDRGLLSGASQKSENICSFHVGEIIMSLQKATLIPGGSEALIYATLSGTVGAFVPFTSREDYDFFQHLEMHMRNENPPLCGRDHLSYRSSYYPVKNVLDGDLCEQYLSIEAAKQKSIAGDMFRTPNQICKKLEDIRTRYAF,MAPPIT interaction score,Hsp60B,1.36 (inactive)
Hsp60B (protein) MFRSCVPKAITSSRCFARMYSKDVRFGSGVRAMMIRGVDILADAVAVTMGPKGRSVIVERPWTSPKITKDGFTVARSIALKDQHMNLGAKLVQDVADNTNESAGDGTTTATVLARAIAKEGFNQITMGANPVEIRRGVMLAVDVVKDKLKEMSKAVETREEIQQVATLSANGDTEIGRLIGEATDKVGPRGTITVKDGKRLKDELNIIQGLRFDNGYVSPFFVNSSKGSKVEFANALVMISLKKITGLSQIVKGLEQSLRQRRPLIIIAEDISGEALNALVLNKLRLGLQVCAVKSPSYGHHRKELIGDISAATGATIFGDDINYSKMEEAKLEDLGQVGEAVISKDSTMLLQGKPKTGLLEMRIQQIQDELAEKQIKPEQRDRLRQRLSALTKGVAVLHIGGGSEVEVNEKKDRVVDALNATRAAIEEGIVPGGGTAFLRCIPYLQELKTESADLQKGVDIVCNALRMPCQTIAQNAGVDGPMVVAKVLNGSEDYGYDAMGDEYCRLVEKGIIDPTKVLRTAITDAAGVASLLSTTEVVITDSRNDDLLSKLSGAGGGMDDGLDMNMGGLEELAALSGLGGMGGMGGMGGMGGMGGMGGGFGGMGAGGGMSASASNDGPTAEEMNEMVKAIPGMEQVEVRDIDSGMM,MAPPIT interaction score,JMJD4,0.939 (inactive)
same,MAPPIT interaction score,Pdha,1.16 (inactive)
same,MAPPIT interaction score,Pih1D1,0.845 (inactive)
same,MAPPIT interaction score,Sms; pair source set: Finley_Y2H,1.94 (inactive)
same,MAPPIT interaction score,Sms; pair source set: Lit-BM-16,1.8 (inactive)
rswl (protein) MLKHFARWRLGSQLLKGCAAPVRQASKTSSAENLIAGTEEPQKKFVNPFSQPAPALSNDTISENKEERDKRLKVLQLEADIAHQEGRRVPSLEFFKDHHWEHVLTLPTKSARIKYFGYLWQIEMKKEADQRKKAERAKEAERRVAEMRKEREENTHIIYGLGHTSLFLRIYDTTINHWQNNRLTRAMQFAPKMVLDCSYDEHMNNREATYAAKQLMMCFAENRMNDEPFDLHYCNTQMDSRCMQSLQRYIPTMHNPEFPINLHSKCFTELFPKQNLVYLTPHCREDLVTYNPDDIYIVGAMVDTMNNEPLSLAKAKRLGLRMARLPLDRYLQWGSGSGKSLTLNQMINIMLDLKKTGDWDTALKHVPRRKVVQNEFQPRREKDHWSTGTRARKLNMRIDHLFDFDENRRQATSYATPQNVRQRREGLEFQLDTWATGKQKKKQRQN,MAPPIT interaction score,Jupiter,0.211 (inactive)

# — the supplement of paper PMC10105736
